Assay results published in PubChem BioAssay AID1117293 (Broad Institute, 2014).
Potency and affinity values are given separately. Inconclusive results are not listed. Entries that show only a call come without a potency. The source made the active and inactive calls.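 Rule for the calls: active = cytotoxic in every repeat run, with fitted half-maximal concentration at most twice the top tested dose; inconclusive = runs disagree, or flat partial drop, or poor curve fit; inactive = inactive in every run.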

Assay: embryonic kidney cell viability loss – CellTiter-Glo luminescence, dry powder, set 20, cytotoxicity control, dose response (AID 1117293)

Compound	outcome
COc1ccc(C(=O)Nc2ccccc2N2CCCCC2)cc1S(=O)(=O)O	inactive
COc1ccc(C(=O)O)cc1S(=O)(=O)N1CCN(c2ccc(C(F)(F)F)cc2N)CC1	inactive
COc1ccc(C(=O)Nc2cc(C(F)(F)F)ccc2N2CCOCC2)cc1S(=O)(=O)O	inactive
COc1cccc(NC(=O)NC2(C(=O)N3CCN(C(C)=O)CC3)CCCCC2)c1	inactive
COc1ccc(C(=O)O)cc1S(=O)(=O)Nc1cc(C(F)(F)F)ccc1N1CCOCC1	inactive
O=S(=O)(Nc1cc(C(F)(F)F)ccc1N1CCCCC1)c1ccc(Br)cc1	inactive
O=S(=O)(Nc1cc(C(F)(F)F)ccc1N1CCCCC1)c1ccc(C(F)(F)F)cc1	inactive
COc1ccc(C(=O)Nc2cc(C(F)(F)F)ccc2N2CCCC2)cc1S(=O)(=O)O	inactive
O=S(=O)(O)c1ccc(N2N=C(c3ccccc3)CC2c2ccccc2)cc1 (centres undefined)	inactive
CC(=O)N1CCN(C(=O)CNC(=O)Nc2ccc(C)cc2)CC1	inactive
CC(=O)N1CCN(C(=O)C2(NC(=O)NCCc3ccccc3)CCCCC2)CC1	inactive
CC(=O)N1CCN(C(=O)C2(NC(=O)Nc3ccc(C(C)C)cc3)CCCCC2)CC1	inactive
CC(=O)N1CCN(C(=O)C2(NC(=O)Nc3ccccc3F)CCCCC2)CC1	inactive
O=S(=O)(Nc1cc(C(F)(F)F)ccc1N1CCCCC1)c1ccccc1	inactive
COc1ccc(C(=O)O)cc1S(=O)(=O)Nc1cc(C(F)(F)F)ccc1N(C)C	inactive
COc1ccc(C(=O)Nc2cccc(C(F)(F)F)c2)cc1S(=O)(=O)O	inactive
O=[N+]([O-])c1cccc(S(=O)(=O)Nc2cc(C(F)(F)F)ccc2N2CCCCC2)c1	inactive
CC(=O)N1CCN(C(=O)C2(NC(=O)Nc3cccc(F)c3)CCCCC2)CC1	inactive
COc1ccc(C(=O)O)cc1S(=O)(=O)Nc1ccc(N2CCCCC2)cc1C(F)(F)F	inactive
O=S(=O)(Nc1cc(C(F)(F)F)ccc1N1CCCCC1)c1ccc(F)cc1	inactive
CC(=O)N1CCN(C(=O)C2CCCN2C(=O)Nc2ccc(C)cc2)CC1 (centres undefined)	inactive
CC(=O)N1CCN(C(=O)C2(NC(=O)Nc3ccccc3)CCCC2)CC1	inactive
COc1ccc(C(=O)O)cc1S(=O)(=O)Nc1cc(C(F)(F)F)ccc1N1CCCCC1	inactive
Cc1ccc(NC(=O)NC2(C(=O)N3CCN(c4ccccc4)CC3)CCCCC2)cc1	inactive
